DRV1 agonist: agonists of human resolvin D1 receptor DRV1 (GPR32) | CHO-K1 GPR32 beta-arrestin PathHunter luminescence, 90 min; zero percent set by DMSO-only wells | activation, % at 76.9 µM | 48,000 tested, 2.5% active | O75388;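 active = activation of at least 60% and not above a set upper limit, about 1 call in 100 departs from these limits; inconclusive = activation of 40% to 60%, or above that upper limit; inactive = activation under 40%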; also: 0% is about no effect
Target sequence (O75388 whole entry, looked up): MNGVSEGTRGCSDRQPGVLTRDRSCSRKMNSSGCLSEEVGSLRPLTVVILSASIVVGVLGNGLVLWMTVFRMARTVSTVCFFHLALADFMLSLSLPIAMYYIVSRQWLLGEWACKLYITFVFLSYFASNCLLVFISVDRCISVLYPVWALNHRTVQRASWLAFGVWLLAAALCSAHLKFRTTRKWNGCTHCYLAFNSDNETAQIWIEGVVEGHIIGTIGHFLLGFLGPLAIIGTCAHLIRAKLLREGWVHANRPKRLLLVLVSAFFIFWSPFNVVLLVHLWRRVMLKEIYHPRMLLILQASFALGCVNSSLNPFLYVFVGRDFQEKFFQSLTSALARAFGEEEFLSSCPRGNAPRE
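Engineered CHO-K1 line co-expressing GPR32-ProLink and EA-beta-arrestin. Compound treatment lasted 90 min at 37 °C. Luminescence was recorded after 1 h with substrate at ambient temperature, relative to DMSO basal wells.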
FH mod: Identification of activators of human fumarate hydratase by quantitative high-throughput screening; Fumarate hydratase, mitochondrial (Homo sapiens), P07954; FH coupled MDH/diaphorase resazurin fluorescence, 15 min; Potency, µM (titrated, usually from 79.9 µM), for the others: top-dose activity change, negative = inhibition, hits mostly inhibitors; 54,000 tested, 0.22% active; AID 1347055, 2019; also: potency is read from the fitted curve at half-maximal effect; % is scaled to controls: 0 for no effect and ±100 for the full control effect; the screen sought activators but most active calls are inhibition curves; nearly all actives have a fitted effect of over 45% in size
GALC G270D act: raises human GALC G270D mutant activity in cells | P54803 | 145M-Twi-hGALC-G270D cells (Twitcher mouse brain line with human GALC G270D), HMU-beta-Gal fluorescence, 48 h | Potency, µM (top dose mostly 57.5 µM), most hits filed as activators | 45,000 tested, 0.1% active; also: potency is read from the fitted curve at half-maximal effect; 0% is about no effect; nearly all actives have a fitted effect of over 65% in size
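Fluorogenic HMU-b-Gal hydrolysis (0.1 mM final, pH 5.2 citrate-phosphate with 1 mg/mL sodium taurocholate; carbonate stop buffer) measures mutant GALC activity after compound treatment of live 145M-Twi Twitcher brain cells stably carrying human GALC-G270D, with wild-type GALC line alongside; activation sought.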
NTMT1 inhibitor: NTMT1 methyltransferase inhibition. NTMT1 MTase-Glo SAH luminescence, purified enzyme. AID 1645870. Q9BV86. 59,000 tested, 2.5% active. Potency, µM (top dose mostly 114 µM), for the others: at the highest dose activity change, negative = inhibition, usual class: inhibitors;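 also: potency is read from the fitted curve at half-maximal effect; plate controls were DMSO vehicle for no effect and no enzyme for full effect; nearly all actives have a fitted effect of over 65% in size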
Target sequence (Q9BV86 whole entry, looked up): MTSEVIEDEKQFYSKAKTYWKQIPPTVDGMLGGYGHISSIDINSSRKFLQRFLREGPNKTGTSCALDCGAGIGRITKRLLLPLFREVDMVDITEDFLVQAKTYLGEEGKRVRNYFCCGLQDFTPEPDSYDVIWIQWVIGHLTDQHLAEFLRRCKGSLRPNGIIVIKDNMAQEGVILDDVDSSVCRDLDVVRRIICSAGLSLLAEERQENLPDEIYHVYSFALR
p53null 32C kill: selectivity test: cytotoxicity in p53 null cells, permissive temperature; 55,000 tested, 0.62% active; H1299-neo p53 null cells, ATP luminescence, 24 h, 32C; Potency, µM (doses to about 46.1 µM), without a hit: at the highest dose activity change, negative = cytotoxicity, actives largely listed as cytotoxic;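 also: potency is read from the fitted curve at half-maximal effect; 0% = DMSO only and -100% = full killing by 100 µM tamoxifen; nearly all actives have a fitted effect of over 55% in size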
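Overnight 37C seeding (600 cells/well) of H1299-neo preceded a 24 hr, 32C exposure to compounds up to 46 uM. ATP levels, read by luminescence after 20 min at RT, indicated surviving cells.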
p53null 39C kill: kills p53 null cells at the nonpermissive temperature | H1299 p53-null (neo) cells, 39C, ATPlite viability, 24 h | Potency, µM (titrated, usually from 46.1 µM), for inactives: at the top dose activity, negative = cell killing, usual class: cytotoxic | 55,000 tested, 0.97% active;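 also: potency is read from the fitted curve at half-maximal effect; 0% = DMSO only and -100% = full killing by 100 µM tamoxifen; nearly all actives have a fitted effect of over 50% in size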
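Concentration-response (up to 46 uM) was run for 24 h at the nonpermissive 39C on H1299-p53A138V or H1299-neo cells. ATP content was measured with ATPlite luminescence. AC50 values were Hill-modeled after normalizing between DMSO and 100 uM tamoxifen killing.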
An asterisk follows results filed as active; i = inactive; ? = inconclusive; · = no result shown; ! = not confirmed by another sample; [ ] = dose if it differs, or a comment. This is a sample that favours compounds with a hit; in the whole collection about 3.9% have one here. Unless noted, calls follow the shape of the dose curve; as a rule, active = well fitted curve in the direction sought with a large enough effect; inconclusive = small, poorly fitted or top-dose-only effect, or another doubt; inactive = no such curve, though single readings can be large; an effect the other way counts as inactive or inconclusive.

SMILES | DRV1 agonist | FH mod | GALC G270D act | NTMT1 inhibitor | p53null 32C kill | p53null 39C kill
O=S(=O)(Nc1ccc(Cl)cc1)c1ccc(NS(=O)(=O)c2ccc3c(c2)OCCO3)cc1 | 24 | ? | i | -5% | 25% | 23%
C=C(C)Cn1c(SCC(=O)c2cccs2)nc2sc3c(c2c1=O)CCCC3 | · | -5% | · | -4%[57.5 µM] | · | ·
Cc1ccc(SCCNC(=O)CN(c2cccc(C)c2C)S(C)(=O)=O)cc1 | 76* | -3% | i | -3% | 8% | 18%
CC(=O)O[C@@H]1CC2C(/C=C(\C)C(=O)[C@@]3(O)C[C@@H](C)[C@H](OC(=O)c4ccccc4)C3/C=C/1C)C2(C)C (stereo partly drawn) | · | -13%[53.3 µM] | · | 6%[29.8 µM] | · | ·
CCOc1ccc(-c2cc(C(=O)N3CCN(c4ccc(C)cc4)C(C)C3)c3ccccc3n2)cc1 (stereo not drawn) | -23 | -13% | i | 6% | 13µM* | ?
Cc1nc(SCC(=O)Nc2ccc(Br)cc2)[nH]c(=O)c1Cc1ccccc1 | ? | 3% | i | 10% | 20% | -12%
COc1ccc(Nc2nc3ccccc3nc2NS(=O)(=O)c2ccc(Cl)cc2)cc1OC | 118* | -25% | i | -9% | -24% | ?
CCCS(=O)(=O)c1ncc(Cl)c(C(=O)N(Cc2ccccc2)Cc2ccco2)n1 | -16 | -19% | i | -9% | 22µM* | ?
CCCCN1CC(c2nc3ccccc3n2CCCCOc2cc(C)cc(C)c2)CC1=O (stereo not drawn) | 7 | ? | i | 6% | 4% | 8%
COCCCOc1ccnc(CS(=O)c2nc3ccccc3[nH]2)c1C (stereo not drawn) | 11 | 3% | i | 18µM*! | · | ·
CCOc1ccccc1NC(=O)CSc1nc2ccccc2nc1Cc1ccc(C)cc1 | 71* | ? | i | 15% | 14% | 7%
COc1ccc(C2(O)CCC(N3CC[C@@H](NC(=O)CNC(=O)c4cccc(C(F)(F)F)c4)C3)CC2)cn1 (stereo partly drawn) | · | -11% | · | -3%[57.5 µM] | · | ·
COc1ccc2oc(=O)c(-c3nc4ccc(C)cc4[nH]3)cc2c1 | 4 | -4% | i | 22% | -12% | -20%
N#C/C(=C\c1ccc(-c2ccc(C(=O)O)cc2)o1)C(=O)Nc1ccccc1C(=O)O | -2 | 14µM* | i | 2% | 3% | -1%
COc1ccccc1NC(CC(=O)c1ccccc1)C(=O)OCC(=O)c1ccc(C)c(C)c1 (stereo not drawn) | · | · | · | · | 18µM* | ·
O=C(Cn1nc2c(cc1=O)CCCC2)NCc1ccccc1 | -5 | 1% | i | 89µM* | 29% | 23%
O=C1CCCC2=C1C(c1[nH]ncc1Cl)NC(=NCc1ccccc1)N2 (stereo not drawn) | · | · | · | -1% | · | ·
CC(C)c1ccc(NC(=O)c2cccs2)c(-c2nc3ccccc3[nH]c2=O)c1 | · | ? | · | -14%[57.5 µM] | · | ·
CC(=O)c1ccc(NC(=O)C2Cc3ccccc3N2C(=O)c2ccccc2)cc1 (stereo not drawn) | -9 | -5% | i | -67% | -15% | -23%
Nc1ccc2nc(-c3ccc(O)cc3)sc2c1 | 15 | -17% | i | 32µM* | 2.5µM* | 1.3µM*
COc1ccc(-n2c(=O)c3ccc(C(=O)NCc4ccc(C)cc4)cc3n(CC(=O)Nc3ccc(F)cc3)c2=O)cc1 | 94* | 8% | i | 46% | 7% | -28%
O=C(CSc1oc(-c2ccco2)nc1S(=O)(=O)c1ccc(Cl)cc1)c1ccc(Cl)cc1 | -9 | -19% | i | 79µM* | 9% | 32%
Cc1ccc(OCCn2c(CCNC(=O)c3ccc(C)cc3)nc3ccccc32)cc1 | · | · | · | 2%[57.5 µM] | · | ·
COc1ccc2nc(-c3ccc(N)cc3)[nH]c2c1 | · | · | · | · | 13µM* | ?
CCN(CC)CCn1c(-c2ccccc2)csc1=Nc1ccccc1 | 85* | -10% | i | -2% | -5% | -8%
SMILES | DRV1 agonist | FH mod | GALC G270D act | NTMT1 inhibitor | p53null 32C kill | p53null 39C kill
COc1ccc(Cl)c(Nc2ncnc3cc(OCC4CCN(C)CC4)c(OC)cc23)c1 | · | -2% | · | 28µM* | · | ·
CCCCNC(=O)CN1CCN(c2ncc(NC(=O)c3ccc(Cl)cc3)cc2C(=O)O)CC1 | 11 | -30% | i | 40µM* | -7% | 7%
COC(=O)c1c(SCC(=O)Nc2cc(OC)cc(OC)c2)[nH]c2ccc(C)cc2c1=O | -10 | ? | i | 9% | ? | 3.2µM*
Cc1ccc(NS(=O)(=O)c2ccc3[nH]c4c(c3c2)CCCCCC4)cc1 | 102* | ? | i | ? | 44% | 4%
Cc1cccn2c(=O)c3cc(C(=O)NCc4ccccc4)c(=N)n(CCOCCO)c3nc12 | 4 | 0% | 10µM* | 1% | 1% | 17%
O=C(NCCCNc1nc(Nc2cccc(NC(=O)N3CCCC3)c2)ncc1I)c1cccs1 | · | -27% | · | 40µM* | · | ·
CO[C@@H]1[C@@H](O[C@H]2O[C@@H](C)[C@H](O[C@@H]3C[C@](C)(O)[C@H](O)[C@@H](C)O3)[C@@H](N(C)C)[C@@H]2O)[C@@H](CC=O)C[C@@H](C)[C@@H](O[C@H]2CC[C@H](N(C)C)[C@H](C)O2)/C=C/C=C/C[C@@H](C)OC(=O)C[C@H]1O | · | 10% | · | 5%[57.5 µM] | · | ·
CCn1c2ccccc2c2cc(Nc3ccnc(NCCCN4CCOCC4)n3)ccc21 | · | -5% | · | ? | · | ·
CN(C)CCCNc1c2ccccc2nc2c1[nH]c1ccccc12 | · | 8% | · | 35µM* | · | ·
CC(C)(O)CNc1ncc(-c2ccnc(Nc3ccncc3)n2)c(CC2CC2)n1 | · | · | · | -7% | · | ·
O=C(NCCc1csc(-c2cccnc2)n1)c1cccc(C(F)(F)F)c1 | 68* | -5% | i | -1% | -8% | 11%
CCCCCCOC(=O)/N=C(\N)c1ccc(NCc2nc3cc(C(=O)N(CCC(=O)OCC)c4ccccn4)ccc3n2C)cc1 | · | -13% | · | 7%[57.5 µM] | · | ·
CC(C)(O)c1ccc2c(c1)ncn2-c1cccc(-c2ccccc2C#N)c1 | · | 0% | · | ? | · | ·
CC(=O)c1[nH]cc(CCC(=O)O)c1CC(=O)O | · | 11% | · | 11%[57.5 µM] | · | ·
O=S(=O)(Nc1nc(CN2CCOCC2)nc2sc3c(c12)CCC3)c1ccc2c(c1)OCCO2 | · | · | · | -3% | · | ·
